Assay results taken from paper PMC2807882, “Conservation of DNA-binding specificity and oligomerisation properties within the p53 family”.

Key:
Assay in all cases: fluorescence anisotropy competition titration; 25 mM sodium phosphate (purification buffer pH 7.2), 225 mM NaCl, 10% v/v glycerol, 5 mM DTT, 0.2 mg/mL BSA, 22 C; low values mean tight binding
Conditions in all cases: protein: recombinant; tags: N-terminal 6xHis-lipoyl-TEV tag, cleaved; chain copies: 4; dsDNA, one strand shown
Dmp53 = target: T1, Dmp53 (Drosophila melanogaster, UniProt Q9N6D8 1-385)
T1 sequence: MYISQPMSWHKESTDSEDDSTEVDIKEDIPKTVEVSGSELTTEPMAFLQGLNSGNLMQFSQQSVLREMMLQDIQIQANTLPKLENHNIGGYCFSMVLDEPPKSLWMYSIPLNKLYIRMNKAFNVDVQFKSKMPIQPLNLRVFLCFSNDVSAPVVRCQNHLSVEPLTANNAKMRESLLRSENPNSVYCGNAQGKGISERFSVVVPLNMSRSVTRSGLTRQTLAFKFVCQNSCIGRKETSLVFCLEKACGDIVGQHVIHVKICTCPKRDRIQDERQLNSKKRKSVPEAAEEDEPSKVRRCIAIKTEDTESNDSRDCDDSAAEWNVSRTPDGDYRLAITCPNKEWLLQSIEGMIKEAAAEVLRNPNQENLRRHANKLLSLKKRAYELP

Drp53 = target: T2, Drp53 (Danio rerio, UniProt P79734 1-373)
T2 sequence: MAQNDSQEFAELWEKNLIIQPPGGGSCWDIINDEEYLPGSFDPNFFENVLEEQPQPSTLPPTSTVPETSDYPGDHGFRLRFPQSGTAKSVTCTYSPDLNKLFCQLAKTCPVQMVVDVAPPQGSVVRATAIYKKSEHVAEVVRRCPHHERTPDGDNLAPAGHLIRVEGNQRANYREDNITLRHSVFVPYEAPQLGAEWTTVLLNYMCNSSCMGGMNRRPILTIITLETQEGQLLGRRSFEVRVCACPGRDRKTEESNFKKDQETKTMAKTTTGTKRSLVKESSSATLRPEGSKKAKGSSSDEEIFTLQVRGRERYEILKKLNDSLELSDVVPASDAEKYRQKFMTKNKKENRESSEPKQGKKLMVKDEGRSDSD

Hsp53 = Hsp53 (Homo sapiens, UniProt P04637 1-393)
Chain of Hsp53 (P04637 whole entry): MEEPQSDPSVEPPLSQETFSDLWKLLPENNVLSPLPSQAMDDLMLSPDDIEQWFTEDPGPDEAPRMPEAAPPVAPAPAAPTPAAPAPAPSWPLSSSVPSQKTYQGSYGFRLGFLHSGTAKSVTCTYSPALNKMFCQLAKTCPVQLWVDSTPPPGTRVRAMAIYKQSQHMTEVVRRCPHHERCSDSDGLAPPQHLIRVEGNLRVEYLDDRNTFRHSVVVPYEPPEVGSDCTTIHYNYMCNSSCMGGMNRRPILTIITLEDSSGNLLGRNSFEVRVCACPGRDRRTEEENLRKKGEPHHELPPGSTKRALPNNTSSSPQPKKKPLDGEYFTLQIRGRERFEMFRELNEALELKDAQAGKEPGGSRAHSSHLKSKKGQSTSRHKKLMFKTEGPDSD

Xlp53 = Xlp53 (Xenopus laevis, UniProt Q7T1D0 1-362)
Chain of Xlp53 (Q7T1D0 entry or part of it): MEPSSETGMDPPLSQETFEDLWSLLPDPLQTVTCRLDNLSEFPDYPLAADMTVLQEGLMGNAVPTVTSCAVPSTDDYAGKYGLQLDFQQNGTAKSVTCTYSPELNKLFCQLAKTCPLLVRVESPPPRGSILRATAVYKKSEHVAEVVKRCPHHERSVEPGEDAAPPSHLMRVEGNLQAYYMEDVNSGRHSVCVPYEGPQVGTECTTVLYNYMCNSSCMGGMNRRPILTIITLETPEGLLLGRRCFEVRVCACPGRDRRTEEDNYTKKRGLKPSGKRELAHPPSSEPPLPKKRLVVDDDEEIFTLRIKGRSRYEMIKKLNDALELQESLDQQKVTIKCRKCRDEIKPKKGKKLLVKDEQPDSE

ΔNp63α = target: T3, ΔNp63α (Homo sapiens, UniProt Q9H3D4-2 1-586)
T3 sequence: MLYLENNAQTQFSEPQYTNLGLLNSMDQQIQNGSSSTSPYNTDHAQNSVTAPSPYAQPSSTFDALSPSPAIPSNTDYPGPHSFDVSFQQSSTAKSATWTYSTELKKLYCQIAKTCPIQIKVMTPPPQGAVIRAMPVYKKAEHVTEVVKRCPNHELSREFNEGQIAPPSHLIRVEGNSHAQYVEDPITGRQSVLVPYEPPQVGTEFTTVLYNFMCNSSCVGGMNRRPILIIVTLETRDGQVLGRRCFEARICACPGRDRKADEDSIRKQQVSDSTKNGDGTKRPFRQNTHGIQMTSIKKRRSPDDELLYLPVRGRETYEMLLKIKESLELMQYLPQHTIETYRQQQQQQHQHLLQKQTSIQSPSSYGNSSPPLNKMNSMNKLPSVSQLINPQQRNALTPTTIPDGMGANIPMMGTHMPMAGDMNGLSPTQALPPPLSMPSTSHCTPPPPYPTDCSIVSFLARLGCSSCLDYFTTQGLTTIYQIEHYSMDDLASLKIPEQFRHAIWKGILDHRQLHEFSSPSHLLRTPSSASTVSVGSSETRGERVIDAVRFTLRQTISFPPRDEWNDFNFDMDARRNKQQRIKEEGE

ΔNp63β = target: T4, ΔNp63β (Homo sapiens, UniProt Q9H3D4-4 1-461)
T4 sequence: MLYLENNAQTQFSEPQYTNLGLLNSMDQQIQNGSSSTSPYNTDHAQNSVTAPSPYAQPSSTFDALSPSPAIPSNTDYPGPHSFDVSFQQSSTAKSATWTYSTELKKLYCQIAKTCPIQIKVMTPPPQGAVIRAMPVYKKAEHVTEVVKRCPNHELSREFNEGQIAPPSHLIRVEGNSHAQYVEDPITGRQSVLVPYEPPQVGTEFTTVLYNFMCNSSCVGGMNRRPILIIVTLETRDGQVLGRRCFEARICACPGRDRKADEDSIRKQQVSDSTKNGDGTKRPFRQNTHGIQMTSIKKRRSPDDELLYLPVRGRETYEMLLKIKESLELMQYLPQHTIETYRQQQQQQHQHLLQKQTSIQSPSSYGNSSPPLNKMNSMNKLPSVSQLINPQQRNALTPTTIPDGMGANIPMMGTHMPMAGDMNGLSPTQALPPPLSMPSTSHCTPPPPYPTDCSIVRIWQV

ΔNp63γ = target: T5, ΔNp63γ (Homo sapiens, UniProt Q9H3D4-6 1-393)
T5 sequence: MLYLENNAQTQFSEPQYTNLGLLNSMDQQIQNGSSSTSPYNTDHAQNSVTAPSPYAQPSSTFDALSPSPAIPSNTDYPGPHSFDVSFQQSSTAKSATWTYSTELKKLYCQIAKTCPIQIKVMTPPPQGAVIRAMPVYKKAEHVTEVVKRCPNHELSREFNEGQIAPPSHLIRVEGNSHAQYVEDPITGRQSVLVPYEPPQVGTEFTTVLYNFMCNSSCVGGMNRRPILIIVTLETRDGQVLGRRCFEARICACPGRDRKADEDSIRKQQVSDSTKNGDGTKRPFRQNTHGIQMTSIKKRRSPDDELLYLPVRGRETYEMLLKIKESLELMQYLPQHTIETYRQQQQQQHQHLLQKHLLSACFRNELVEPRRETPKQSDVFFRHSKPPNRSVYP

ΔNp73β = target: T6, ΔNp73β (Homo sapiens, UniProt O15350-9 1-450)
T6 sequence: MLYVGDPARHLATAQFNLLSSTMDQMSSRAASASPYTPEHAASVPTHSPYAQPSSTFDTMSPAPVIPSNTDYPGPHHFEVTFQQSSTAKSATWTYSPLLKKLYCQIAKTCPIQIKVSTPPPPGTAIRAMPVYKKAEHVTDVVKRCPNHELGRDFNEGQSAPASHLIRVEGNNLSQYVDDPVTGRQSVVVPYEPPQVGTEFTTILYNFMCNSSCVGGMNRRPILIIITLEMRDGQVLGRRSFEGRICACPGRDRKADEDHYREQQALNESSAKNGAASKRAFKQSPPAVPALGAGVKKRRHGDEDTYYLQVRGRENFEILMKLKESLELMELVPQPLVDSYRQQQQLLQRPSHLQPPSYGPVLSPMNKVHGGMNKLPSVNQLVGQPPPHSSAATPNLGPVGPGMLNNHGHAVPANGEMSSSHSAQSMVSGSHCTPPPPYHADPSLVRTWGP

Mmp53 = Mmp53 (Mus musculus, UniProt P02340 1-390)
Chain of Mmp53 (P02340 whole entry): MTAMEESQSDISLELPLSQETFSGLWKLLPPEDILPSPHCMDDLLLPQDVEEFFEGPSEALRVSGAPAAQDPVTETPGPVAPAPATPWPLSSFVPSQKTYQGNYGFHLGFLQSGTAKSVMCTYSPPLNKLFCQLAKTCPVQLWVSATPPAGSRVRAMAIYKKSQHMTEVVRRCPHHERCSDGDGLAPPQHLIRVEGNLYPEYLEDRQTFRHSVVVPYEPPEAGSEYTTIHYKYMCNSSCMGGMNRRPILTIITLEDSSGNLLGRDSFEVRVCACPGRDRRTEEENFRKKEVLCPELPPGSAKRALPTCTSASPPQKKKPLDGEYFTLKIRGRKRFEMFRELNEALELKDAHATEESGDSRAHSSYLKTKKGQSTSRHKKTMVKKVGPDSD

p73CT = target: T7, p73CT (Homo sapiens, UniProt O15350 104-383)
T7 sequence: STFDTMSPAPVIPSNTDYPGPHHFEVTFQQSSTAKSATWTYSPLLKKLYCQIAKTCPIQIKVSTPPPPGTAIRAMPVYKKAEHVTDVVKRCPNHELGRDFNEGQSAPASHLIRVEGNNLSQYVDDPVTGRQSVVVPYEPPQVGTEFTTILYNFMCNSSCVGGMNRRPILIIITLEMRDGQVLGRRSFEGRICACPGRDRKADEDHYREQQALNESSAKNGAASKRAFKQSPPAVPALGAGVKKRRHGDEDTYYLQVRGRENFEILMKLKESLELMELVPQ

Row | Sequence | binding signal (Dmp53) | binding signal (Drp53) | binding signal (Hsp53) | binding signal (Xlp53) | binding signal (ΔNp63α) | binding signal (ΔNp63β) | binding signal (ΔNp63γ) | binding signal (ΔNp73β) | binding signal (Mmp53) | binding signal (p73CT)
1 | CGCGGACAAGTCCGGACATGTCCCGC | 0.22 delta log10 Kd | 0.35 delta log10 Kd | 0.16 delta log10 Kd | 0.18 delta log10 Kd | 0.02 delta log10 Kd | 0.15 delta log10 Kd | 0.19 delta log10 Kd | 0.12 delta log10 Kd | 0.27 delta log10 Kd | 0.19 delta log10 Kd
2 | CGCGGACATGTACGGACATGTCCCGC | 0.07 delta log10 Kd | 0.39 delta log10 Kd | 0.34 delta log10 Kd | 0.35 delta log10 Kd | 0.15 delta log10 Kd | 0.29 delta log10 Kd | 0.32 delta log10 Kd | 0.4 delta log10 Kd | 0.27 delta log10 Kd | 0.36 delta log10 Kd
3 | CGCGGACATGTGCGGACATGTCCCGC | 0.23 delta log10 Kd | 0.54 delta log10 Kd | 0.49 delta log10 Kd | 0.57 delta log10 Kd | 0.3 delta log10 Kd | 0.46 delta log10 Kd | 0.49 delta log10 Kd | 0.65 delta log10 Kd | 0.36 delta log10 Kd | 0.53 delta log10 Kd
4 | CGCGGACATCTCCGGACATGTCCCGC | 1.51 delta log10 Kd | 1.3 delta log10 Kd | 0.9 delta log10 Kd | 1.38 delta log10 Kd | 1.33 delta log10 Kd | 1.45 delta log10 Kd | 1.68 delta log10 Kd | 1.8 delta log10 Kd | 0.67 delta log10 Kd | 1.56 delta log10 Kd
5 | CGCGCACATGTCCGGACATGTCCCGC | 0.21 delta log10 Kd | 0.41 delta log10 Kd | 0.37 delta log10 Kd | 0.27 delta log10 Kd | 0.15 delta log10 Kd | 0.36 delta log10 Kd | 0.37 delta log10 Kd | 0.44 delta log10 Kd | 0.28 delta log10 Kd | 0.39 delta log10 Kd
6 | CGCGGACATGTTCGGACATGTCCCGC | 0.17 delta log10 Kd | 0.38 delta log10 Kd | 0.34 delta log10 Kd | 0.39 delta log10 Kd | 0.17 delta log10 Kd | 0.47 delta log10 Kd | 0.33 delta log10 Kd | 0.48 delta log10 Kd | 0.19 delta log10 Kd | 0.36 delta log10 Kd
7 | CGCGGCCATGTCCGGACATGTCCCGC | 0.75 delta log10 Kd | 0.86 delta log10 Kd | 0.66 delta log10 Kd | 0.82 delta log10 Kd | – | 0.88 delta log10 Kd | 0.93 delta log10 Kd | – | 0.46 delta log10 Kd | –
8 | CGCAGACATGTCCGGACATGTCCCGC | 0.03 delta log10 Kd | 0.01 delta log10 Kd | 0.01 delta log10 Kd | 0 delta log10 Kd | 0 delta log10 Kd | 0.03 delta log10 Kd | 0.04 delta log10 Kd | 0.01 delta log10 Kd | 0.05 delta log10 Kd | 0.02 delta log10 Kd
9 | CGCGGACATGCCCGGACATGTCCCGC | 0.26 delta log10 Kd | – | 0.03 delta log10 Kd | 0.03 delta log10 Kd | 0.06 delta log10 Kd | 0.13 delta log10 Kd | 0.12 delta log10 Kd | 0.03 delta log10 Kd | – | 0.05 delta log10 Kd
10 | CGCGGACATGACCGGACATGTCCCGC | 0.24 delta log10 Kd | – | 0.42 delta log10 Kd | 0.43 delta log10 Kd | 0.43 delta log10 Kd | 0.62 delta log10 Kd | 0.72 delta log10 Kd | 0.78 delta log10 Kd | – | 0.57 delta log10 Kd
11 | CGCGTACATGTCCGGACATGTCCCGC | 0.12 delta log10 Kd | 0.21 delta log10 Kd | 0.21 delta log10 Kd | 0.13 delta log10 Kd | 0.08 delta log10 Kd | 0.23 delta log10 Kd | 0.21 delta log10 Kd | 0.24 delta log10 Kd | 0.19 delta log10 Kd | 0.24 delta log10 Kd
12 | CGCGGACATGTCAGGACATGTCCCGC | 0.14 delta log10 Kd | 0.32 delta log10 Kd | 0.31 delta log10 Kd | 0.27 delta log10 Kd | 0.09 delta log10 Kd | 0.13 delta log10 Kd | 0.13 delta log10 Kd | 0.27 delta log10 Kd | 0.2 delta log10 Kd | 0.2 delta log10 Kd
13 | CGCGGAAATGTCCGGACATGTCCCGC | 1.31 delta log10 Kd | 1.13 delta log10 Kd | 0.77 delta log10 Kd | 0.9 delta log10 Kd | 1.08 delta log10 Kd | 0.93 delta log10 Kd | 1.4 delta log10 Kd | 1.49 delta log10 Kd | 0.52 delta log10 Kd | 1.35 delta log10 Kd
14 | CGCTGACATGTCCGGACATGTCCCGC | 0.02 delta log10 Kd | 0.22 delta log10 Kd | 0.16 delta log10 Kd | 0.13 delta log10 Kd | 0.08 delta log10 Kd | 0.1 delta log10 Kd | 0.1 delta log10 Kd | 0.11 delta log10 Kd | 0.18 delta log10 Kd | 0.09 delta log10 Kd
15 | CGCGGACATTTCCGGACATGTCCCGC | 1.55 delta log10 Kd | 1.37 delta log10 Kd | 0.44 delta log10 Kd | 0.88 delta log10 Kd | 1.1 delta log10 Kd | 1.2 delta log10 Kd | 1.46 delta log10 Kd | 1.43 delta log10 Kd | 0.65 delta log10 Kd | 1.58 delta log10 Kd
